Source: PubChem BioAssay
In the library only some 15% were active in any assay of this set; here they are far more common.
DT40 TDP1 no CPT – qHTS for Inhibitors of human tyrosyl-DNA phosphodiesterase 1 (TDP1): qHTS in cells in absence of CPT. DT40 Tdp1-/- hTDP1 cells, no CPT, ATP luminescence, 48 h. Potency, µM (highest dose often 46.2 µM), for the others: top-dose activity change, negative = growth inhibition, usual class: inhibitors. actives 15% (n = 420,000). AID 686978, 2013; further: nearly all actives have a fitted effect of over 55% in size
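Stably hTDP1-transfected Tdp1-null chicken DT40 cells were treated with library compounds minus camptothecin and grown for at least 48 hr at 37 °C, after which cellular ATP was quantified by luminescence.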
Gal4-VP16 FLuc – counter-screen for ROR gamma inhibitors: Gal4-VP16 reporter; AID 2546; Drosophila S2 Gal4-VP16 UAS-luciferase, luminescence, 20 h; actives 3.5% (n = 310,000); Potency, µM (doses to about 53.6 µM), without a hit: at the top dose activity, negative = inhibition, most hits filed as inhibitors;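 further: Gal4-VP16 expression switched on by copper sulfate through the metallothionein promoter; nearly all actives have a fitted effect of over 50% in size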
12-LOX inh – inhibitors of human 12S-lipoxygenase ALOX12; purified 12hLO, xylenol orange hydroperoxide absorbance; Potency, µM (doses to about 108 µM), for the others: at the highest dose activity change, negative = inhibition, hits mostly inhibitors; actives 1.1% (n = 580,000); AID 1671190
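Purified human 12hLO at 150 nM in 25 mM Hepes, 0.01% Triton X-100, pH 7.0, preincubated 15 min at room temperature with compound. Reaction started with 40 uM arachidonic acid, 30 min at room temperature. Hydroperoxide measured by Fe-xylenol orange, 573/405 nm absorbance ratio.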
RORg inh – ROR gamma (mouse) transcription inhibition; P51450; Drosophila S2 Gal4-RORgamma UAS-luciferase reporter, 20 h; Potency, µM (highest dose often 53.6 µM), without a hit: at the highest dose activity change, negative = inhibition, actives largely listed as inhibitors; actives 5.4% (n = 310,000); AID 2551; further: nearly all actives have a fitted effect of over 60% in size
Target sequence (P51450 whole entry, looked up, the tested form may be a part): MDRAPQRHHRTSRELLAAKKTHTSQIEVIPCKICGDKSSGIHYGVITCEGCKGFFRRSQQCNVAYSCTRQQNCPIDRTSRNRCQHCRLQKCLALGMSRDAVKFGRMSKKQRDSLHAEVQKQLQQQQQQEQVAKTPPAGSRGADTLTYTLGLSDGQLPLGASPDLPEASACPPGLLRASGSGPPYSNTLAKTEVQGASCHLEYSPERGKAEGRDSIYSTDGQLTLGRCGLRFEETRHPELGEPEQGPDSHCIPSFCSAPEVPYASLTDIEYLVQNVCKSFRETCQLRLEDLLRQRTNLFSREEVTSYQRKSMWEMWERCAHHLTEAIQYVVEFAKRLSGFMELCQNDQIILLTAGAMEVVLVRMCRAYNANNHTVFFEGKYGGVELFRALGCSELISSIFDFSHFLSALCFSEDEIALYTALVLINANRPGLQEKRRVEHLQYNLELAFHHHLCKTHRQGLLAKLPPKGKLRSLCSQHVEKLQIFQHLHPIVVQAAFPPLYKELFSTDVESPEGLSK
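Stably transfected Drosophila Schneider cells are the test system, with ROR gamma fused to Gal4 and luciferase under UAS control; luminescence is read after 20 hr of 700 uM copper sulfate induction at ambient temperature.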
TDP1 cell CPT – growth inhibition of DT40 Tdp1-/-;hTDP1 cells with camptothecin (screen for TDP1 inhibitors). chicken DT40 Tdp1-/-;hTDP1 cells + 20 nM CPT, ATP luminescence, 48 h. Potency, µM (series often up to 46.2 µM), inactives show top-dose activity change, negative = growth inhibition, actives largely listed as inhibitors. actives 12% (n = 420,000); further: nearly all actives have a fitted effect of over 55% in size
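Cell growth measured by CellTiter-Glo luminescence after a minimum 48 h, 37 C compound exposure with 20 nM CPT in Tdp1-knockout DT40 cells stably expressing hTDP1, seeded 400/well; qHTS titration format.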
ELG1 repair inh – blocks ELG1-dependent DNA repair in HEK293T cells | HEK293T ELG1-luciferase reporter, luminescence, 16 h; DNA damage induced by 5-fluorouridine | Potency, µM (top dose mostly 46.1 µM), for the others: at the top dose activity change, negative = inhibition, hits mostly inhibitors | actives 2.3% (n = 330,000); further: nearly all actives have a fitted effect of over 55% in size
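Quantitative HTS, concentration-response format. 2,000 cells/well co-treated with 5-fluorouridine and compound, 16 hr in 5% CO2 at 37 °C; ONE-Glo luminescence read after 30 min.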
Active calls of the source: *; [ ] = remark or other dose. The call rests on the fitted dose curve; in most records, active means well fitted curve in the direction sought with a large enough effect; inconclusive means small, poorly fitted or top-dose-only effect, or another doubt; inactive means no such curve, though single readings can be large; an effect the other way counts as inactive or inconclusive. On the % scale 0 is the no-effect control and ±100 the full control effect; potency means the concentration at half of the fitted maximal effect.

For Cc1ccc(CNC(=O)[C@H](Cc2ccccc2)NC(=O)c2ccco2)n1C the results were 12-LOX inh 9%.
`COc1ccc(OC)c(/C=C/C(=O)N2C(=O)c3cccc(N)c3C2=O)c1` gave DT40 TDP1 no CPT 5.2µM*, Gal4-VP16 FLuc inconclusive, 12-LOX inh -11%, RORg inh inconclusive, TDP1 cell CPT 4.6µM* and ELG1 repair inh inconclusive.
O=C(O)/C=C/c1cc(Br)c(-c2ccc(Cl)cc2Cl)o1 was read as 12-LOX inh 40µM*.
For O=C(c1ccccc1[N+](=O)[O-])N(CCc1ccccc1)Cc1ccccc1 the results were DT40 TDP1 no CPT 12µM*, Gal4-VP16 FLuc 0%, 12-LOX inh 39%, RORg inh -5%, TDP1 cell CPT 16µM* and ELG1 repair inh -10%.
Screening Cc1ccc(C(=O)N2CCCC(N3CCN(c4cccc(C(F)(F)F)c4)CC3)C2)s1 (stereo not drawn) returned DT40 TDP1 no CPT 6.5µM*, Gal4-VP16 FLuc -4%, 12-LOX inh 32%, RORg inh inconclusive, TDP1 cell CPT 1.3µM* and ELG1 repair inh inconclusive.
Cc1ccc(/C=C2\SC(=O)N(CCNC(=O)C3CSC4(C)CCC(=O)N34)C2=O)cc1 (stereo not drawn) was read as DT40 TDP1 no CPT 15µM*, 12-LOX inh inconclusive, TDP1 cell CPT inconclusive and ELG1 repair inh 1%.
`C/C(=C\C(=S)Nc1ccccc1)Nc1ccccc1` gave DT40 TDP1 no CPT 16µM*, Gal4-VP16 FLuc inconclusive, 12-LOX inh inconclusive, RORg inh 10µM*, TDP1 cell CPT 15µM* and ELG1 repair inh inconclusive.
`COc1cccc(NC(=S)/C(=C(\[O-])c2cc(C)n(-c3ccccc3F)c2C)[n+]2ccc(N(C)C)cc2)c1` gave DT40 TDP1 no CPT 12µM*, Gal4-VP16 FLuc -10%, 12-LOX inh inconclusive, RORg inh 32%, TDP1 cell CPT 21µM* and ELG1 repair inh inconclusive.
`Cc1ccc(C)c(NC(=O)Cn2c(=O)n(Cc3ccc4c(c3)OCO4)c(=O)c3oc4ccccc4c32)c1` gave DT40 TDP1 no CPT 2.9µM*, 12-LOX inh -25% and TDP1 cell CPT 2.9µM*.
Screening CCC(CC)C(=O)NC[C@@H]1C=C(C)[C@H](Cc2nc3c(C)cccc3[nH]2)C[C@H]1C(C)C returned 12-LOX inh 1%[176 µM].
`Cc1ccc(S(=O)(=O)N(Cc2cc3cc4c(cc3[nH]c2=O)OCCO4)CC2CCCO2)cc1` (stereo not drawn) gave DT40 TDP1 no CPT -18%, Gal4-VP16 FLuc 6%, 12-LOX inh -8%, RORg inh 10%, TDP1 cell CPT -18% and ELG1 repair inh -3%.
`COC(=O)c1sccc1NC(=S)NCc1ccc(Cl)cc1` gave DT40 TDP1 no CPT -17%, Gal4-VP16 FLuc 1.3µM*, 12-LOX inh inconclusive, RORg inh 0.79µM*, TDP1 cell CPT -12% and ELG1 repair inh -25%.
For Cc1cccc(N2CCN(C(=O)Cn3nc(Cc4ccncc4)c4ccccc4c3=O)CC2)c1C the results were DT40 TDP1 no CPT inconclusive, 12-LOX inh 16% and TDP1 cell CPT inconclusive.
For Cc1ccc(C2C(C#N)=C(N)Oc3cc(N)ccc32)cc1 (stereo not drawn) the results were DT40 TDP1 no CPT -26%, Gal4-VP16 FLuc -1%, 12-LOX inh inactive, RORg inh 21%, TDP1 cell CPT -12% and ELG1 repair inh -16%.
For CCN(CC)c1nc(SCCOC(=O)Nc2ccccc2)nc(N(CC)CC)n1 the results were DT40 TDP1 no CPT inconclusive, Gal4-VP16 FLuc 3%, 12-LOX inh -15%, RORg inh -5%, TDP1 cell CPT 18µM* and ELG1 repair inh -14%.
